The compounds below were run against Solute carrier family 2, facilitated glucose transporter member 1 (Homo sapiens) (UniProt P11166) (assay: ST_JUDE_LEISH: Cytotoxicity at 2uM final concentration against transgenic Leishmania Mexicana promastigotes LmGLUT1 that are glucose transport deficient and complemented with the human glucose transporter GLUT1. Activity is measured by DNA content using SYBR green in vitro).
Format: functional

Chain of Solute carrier family 2, facilitated glucose transporter member 1 (Homo sapiens) (P11166 whole entry): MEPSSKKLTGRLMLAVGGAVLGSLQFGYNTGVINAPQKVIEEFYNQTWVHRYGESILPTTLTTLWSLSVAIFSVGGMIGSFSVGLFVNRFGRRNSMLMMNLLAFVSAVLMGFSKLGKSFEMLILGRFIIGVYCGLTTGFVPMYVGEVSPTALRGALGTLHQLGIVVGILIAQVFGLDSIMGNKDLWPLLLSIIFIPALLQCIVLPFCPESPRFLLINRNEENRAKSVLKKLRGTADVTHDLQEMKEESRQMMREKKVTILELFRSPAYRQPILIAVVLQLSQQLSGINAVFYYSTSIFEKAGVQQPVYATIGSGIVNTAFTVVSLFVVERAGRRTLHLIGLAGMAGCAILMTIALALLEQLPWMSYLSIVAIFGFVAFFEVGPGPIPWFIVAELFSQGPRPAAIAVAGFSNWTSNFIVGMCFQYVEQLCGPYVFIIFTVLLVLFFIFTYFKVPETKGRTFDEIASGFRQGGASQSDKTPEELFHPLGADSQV

SMILES | inhibition [%]
COc1cc(Cc2cnc(N)nc2N)cc(OCCCCC2SC(=O)NC2=O)c1Br (centres undefined) | 6.08
O=C(Nc1ccc(-c2nc3ccc(NC(=O)c4ccc(Br)cc4)cc3[nH]2)cc1)c1ccc(Br)cc1 | -0.81
CN1CCCN(c2ccnc3cc4c(cc23)N(C(=O)c2ccccc2Cl)CC4)CC1 | -0.76
CC(C)(C(=O)Nc1ccc(C2CCC(NCC3CC3)CC2)c(Cl)c1)c1ccc(C(F)(F)F)cc1 (centres undefined) | 0.29
Cc1ccc(NC(=O)c2ccc(Cl)cc2)cc1-c1ccc(C(=O)Nc2ccncc2)cc1 | -1.61
N#CCOc1c(C2CCN(CCCCNC(=O)c3ccc(-c4ccc(C(F)(F)F)cc4)cc3)CC2)ccc2c1CCCC2 | 4.16
O=C(Nc1cn(-c2ccc(OCc3cccc(F)c3)c(Cl)c2)c2ncncc12)c1ccncc1 | 1.53
CCN(CC)CCN(CCCc1ccc(-c2ccc(C(F)(F)F)cc2)cc1)C(=O)Cn1c(CCc2cccc(F)c2F)nc(=O)c2ccccc21 | 2.87
O=C(/C=C/c1ccc(Cl)c(Cl)c1)NCCCCCN1CCC(C(=O)Nc2cccc(Cl)c2)CC1 | 2.86
CCC(CC)(Cc1ccccc1)NC(=O)[C@H](Cc1ccc(OC)c(OC)c1)Nc1ccc(C#N)c2ccccc12 | 2.88
O=C(Nc1cccc(CN2CCCN(Cc3cccc(F)c3)CC2)c1)c1ccc(Cl)c(Cl)c1 | 4.11
O=C(NCc1ccc(Cl)cc1)c1ccc(CN2CCCN(CC3CCCCC3)CC2)cc1 | 4.46
Cc1cc(=NN=Cc2ccccc2F)c2cc(F)ccc2[nH]1 | 1.79
Clc1cc(Nc2ccnc3ccc(Br)cc23)ccc1Oc1ccc2ccccc2c1Cl | 2.41
